Test results published in ChEMBL document CHEMBL3988442, “University of Dundee, Small-Polar-MMV Screening Library” (2021).
In all, about 53,000 compounds went through this assay and about 900 (1.7%) showed an effect of 50% or more. The list comes from a sample in which strong results are over-represented; it also holds similar structures and randomly drawn compounds.

These compounds were tested on Mycobacterium tuberculosis (assay: Cornell - Phenotypic assay to identify agents that inhibit growth of Mycobacterium tuberculosis). Settings: 10 mM as filed; unlikely as a test dose.
Format: functional
Parameters: scale not given: direction of the effect not stated beside the values
`CCCn1cc(C(=O)N2CCCC(Cc3nccs3)C2)cn1` (centres undefined) was tested, and the “Percent Effect” value was -22.26%. With `Cc1noc(C)c1C(=O)N[C@@H]1CC[C@@H](Oc2ccccc2)[C@@H]1O` the “Percent Effect” value was 21.33%. In the case of `Cc1ccccc1NC1CCN(C(=O)CCc2ccco2)CC1`, the “Percent Effect” value was 50.28%. `COc1ccc(CNC(=O)CNc2cc3c(cc2Cl)OCCCO3)cc1` was tested, and the “Percent Effect” value was 53.68%. With `CCCNC(=O)C(C)n1nc(-c2ccc(C)o2)cc(N)c1=O` (centres undefined) the “Percent Effect” value was 66.1%. With `Cc1cc(CNc2ccc3nc(C)sc3c2)no1` the “Percent Effect” value was 23.73%. In the case of `CC1CC(=O)c2cc(C(=O)N3CCN(C)CC3)c(=O)[nH]c2C1` (centres undefined), the “Percent Effect” value was 4.231%. With `COc1cccc(CC(C)NC(=O)NCc2ccn(C)c2)c1` (centres undefined) the “Percent Effect” value was 85.29%. `COc1ccc(N(C(=O)c2ccccn2)C(C)C)cc1F` was tested, and the “Percent Effect” value was 9.62%. `Cc1nc(CNc2nc3c(s2)c(C)nn3C)cs1` was tested, and the “Percent Effect” value was 88.41%. For `Cc1ncc(CN2CCC(c3nc(O)cc(-c4ccsc4)n3)CC2)cn1`, the “Percent Effect” value was 21.36%. For `O=C(O)c1ccc(S(=O)(=O)Nc2cnn(CC(F)(F)F)c2)cc1`, the “Percent Effect” value was 41.5%. For `Cc1nc2c(c(NCc3cc4ccccc4s3)n1)CCNCC2`, the “Percent Effect” value was 31.59%. `c1ccc(CN2CCC(CCNc3ncnc4c3CCNCC4)C2)cc1` (centres undefined) was tested, and the “Percent Effect” value was 21.24%. With `Cc1ccc(Cl)cc1N1CCN(CC(=O)NCc2ccco2)CC1` the “Percent Effect” value was 15.76%. With `Cc1nc(N2CCOCC2)nc2c1CCN(Cc1cccnc1)CC2.O=C(O)C(F)(F)F` the “Percent Effect” value was 26.93%. `O=C(CCc1cccc(F)c1F)N1CCCC(n2cncn2)C1` (centres undefined) was tested, and the “Percent Effect” value was 5.232%. For `O=C(NCCc1cccs1)C1(N2CCCCC2)Cc2ccccc2C1`, the “Percent Effect” value was 15.22%. For `Cc1noc([C@H]2C[C@H]3OCC[C@H]3N(Cc3ccc4c(c3)OCO4)C2)n1.O=C(O)C(F)(F)F`, the “Percent Effect” value was 10.54%. `CN(CCc1nc2ccccc2c(=O)[nH]1)CCC(F)(F)F` was tested, and the “Percent Effect” value was 95.2%. `O=C1C(n2nnc(-c3cccs3)n2)CCN1CC(F)(F)F` (centres undefined) was tested, and the “Percent Effect” value was 21.02%. With `CCc1ccc2c(C3CN(S(C)(=O)=O)C3)ncn2c1` the “Percent Effect” value was 13.01%. In the case of `NC(CC1CCCC1)c1ccc(Oc2ccccc2)cc1` (centres undefined), the “Percent Effect” value was 105%. With `COc1ccc(C(=O)N2CC(=O)N(C3CCC3)CC(O)C2)cc1OC` (centres undefined) the “Percent Effect” value was -13.29%. In the case of `Cn1cccc1C(O)CNS(=O)(=O)Cc1ccccc1` (centres undefined), the “Percent Effect” value was -41.72%. With `Cc1c(C(=O)NC2CCCOC2)nnn1-c1ccccc1` (centres undefined) the “Percent Effect” value was -4.644%. With `Cc1ncsc1C(=O)Nc1ccccn1` the “Percent Effect” value was 6.488%. In the case of `Cc1nc(CN2CCO[C@@H]3CN(C(=O)CC4CC4)CC[C@@H]3C2)cs1`, the “Percent Effect” value was 21.81%. With `Cc1nc(C2CCN(C(=O)c3ccn(C)n3)CC2)c2sccn12` the “Percent Effect” value was -12.4%. `CCn1nccc1CN(C)C(=O)Cn1nc(C)c(C)c1C` was tested, and the “Percent Effect” value was 1.975%. With `COc1cccc(NC(=O)NCC2CCCN(C3CCOCC3)C2)c1` (centres undefined) the “Percent Effect” value was -9.956%. `Cc1nc(-c2ccnn2C)cc(C2CCCN(S(C)(=O)=O)C2)n1` (centres undefined) was tested, and the “Percent Effect” value was 29.58%. With `CN(C)c1ncc(CN2CCCC(Nc3ccc4c(c3)OCCO4)C2)s1` (centres undefined) the “Percent Effect” value was 37%. For `CN(C)[C@@H]1CN(Cc2ccc(O)cc2)C[C@H]1c1cn(C)c2ccccc12.Cl`, the “Percent Effect” value was -25.68%. With `CCNC(=O)[C@@H]1C[C@@H](NC(=O)Cc2ccncc2)CN1Cc1ccsc1` the “Percent Effect” value was 31.97%. In the case of `Cc1ccc(-c2cc(CN3CCCC(Cn4cncn4)C3)on2)cc1` (centres undefined), the “Percent Effect” value was 8.833%. In the case of `Cc1csc(N2CCN(C(=O)c3c(C)oc(C)c3C)CC2)n1`, the “Percent Effect” value was 16.26%. `OC1(CN2CCC(Cc3ncccn3)CC2)CCOCC1` was tested, and the “Percent Effect” value was -20.94%. For `O=C(CC1CCc2ccccc21)N1CCC(C(=O)O)(n2ccnc2)CC1` (centres undefined), the “Percent Effect” value was -2.815%. For `Cc1csc(CN2CC(CO)Oc3ccccc32)n1` (centres undefined), the “Percent Effect” value was 26.95%. With `COc1cccc(O[C@H]2CCN(c3nc(C)cc(C)n3)CC[C@@H]2O)c1` the “Percent Effect” value was 6.067%. For `CN(Cc1cc2cc(F)ccc2[nH]1)C(=O)C1CC(=O)N(C2CC2)C1` (centres undefined), the “Percent Effect” value was 52.25%. In the case of `CC(=O)Nc1ccc(F)c(S(=O)(=O)NC(C)(C)C)c1`, the “Percent Effect” value was 40.62%. `Cc1cc(NCCNS(=O)(=O)c2cn(C)nc2C)c2ccccc2n1` was tested, and the “Percent Effect” value was 11.79%. With `COc1cccc(-c2cc(C(=O)N3N=C(C)CC3(O)C(F)F)[nH]n2)c1` (centres undefined) the “Percent Effect” value was 21.19%. With `CCC(CC)C(=O)N1CCN(Cc2nc3ccccc3c(=O)[nH]2)CC1` the “Percent Effect” value was 5.405%. With `CN(C)c1ccc(C2CCN(c3cnccn3)CC2)nc1` the “Percent Effect” value was 63.52%. For `Cc1cs/c(=N\C(=O)Cn2nc(N3CCOCC3)ccc2=O)[nH]1`, the “Percent Effect” value was 32.69%. With `CC(=O)N1CCN(c2cc(CCNC(=O)C(C)C)nc(C3CC3)n2)CC1` the “Percent Effect” value was -12.23%. With `COc1cn(-c2ccccc2)nc1C(=O)NCCN1CCCC(C)C1` (centres undefined) the “Percent Effect” value was -24.88%. With `CC(C)(C)c1noc(CN2CCCc3cc(OC(F)(F)F)ccc32)n1` the “Percent Effect” value was 12.22%. For `NC(=O)C1CCN(C(=O)NCc2ccc(-c3ccn[nH]3)cc2)CC1`, the “Percent Effect” value was -27.61%. `CC(NC(=O)NCCNc1ccccn1)c1cccs1` (centres undefined) was tested, and the “Percent Effect” value was -14.12%. `CCCS(=O)(=O)N1CCC2(CC1)CN(CC1CCOC1)c1ccccc12.O=C(O)C(F)(F)F` (centres undefined) was tested, and the “Percent Effect” value was 53.88%. With `CN(Cc1cnccn1)S(=O)(=O)c1ccc(C(F)(F)F)nc1` the “Percent Effect” value was -14.08%. In the case of `COCCN1C(=O)CC(N2CCN(c3ccccc3)CC2)C1=O` (centres undefined), the “Percent Effect” value was 12.26%. `CSCCC1c2nc[nH]c2CCN1Cc1cc(Cl)ccc1O` (centres undefined) was tested, and the “Percent Effect” value was 102.1%. `COc1ncccc1CNCc1c(C(C)C)nn(C)c1N(C)C` was tested, and the “Percent Effect” value was 63.07%. In the case of `CC(C)Nc1ncccc1C(=O)NCc1ncc[nH]1`, the “Percent Effect” value was 21.23%. `COC(=O)c1ccoc1CN(C)CC(=O)NC1CC1` was tested, and the “Percent Effect” value was 9.025%. For `CCCOc1ccc(Cl)cc1C(=O)N1CCC(n2cncn2)CC1`, the “Percent Effect” value was -8.806%. For `O=C(NCCN1CCC(c2cccs2)CC1)Nc1cccs1`, the “Percent Effect” value was 107.5%. With `O=C(O)C(F)(F)F.O=C(O)C(F)(F)F.c1cnn(CCCO[C@@H]2CC[C@H]3[C@H]2OCCN3CC2CCOCC2)c1` the “Percent Effect” value was -30.39%. For `NC(=O)C1CCN(C(=O)NC2CCN(CC3CCCC3)C2)CC1` (centres undefined), the “Percent Effect” value was 21.86%. With `COc1cc2nc(NCc3scnc3C)nc(N)c2cc1OC` the “Percent Effect” value was 13.16%. With `CCN(CC1CCCO1)C(=O)Nc1ccc(OC)c(C)c1` (centres undefined) the “Percent Effect” value was 29.95%. In the case of `Cn1ncc2c(N3CCN(CCO)CC3)nc(C3CCCC3)nc21`, the “Percent Effect” value was 32.14%. With `Cc1ccc(CN2CCC3(C2)C(=O)N(CC(N)=O)c2ccccc23)s1` (centres undefined) the “Percent Effect” value was 3.211%. With `CCCc1nnnn1CC(=O)NCc1cccc(C)c1` the “Percent Effect” value was 14.77%. In the case of `Br.Cc1cccc(N(CC(=O)c2ccccc2)C2=NCCCCC2)c1`, the “Percent Effect” value was 13.79%. With `Cl.NCCc1cn(Cc2ccccn2)c2ccccc12` the “Percent Effect” value was -5.41%. In the case of `CCc1cc(=O)n(CC(=O)N2CCCC2)c(-c2ccc(F)cc2)n1`, the “Percent Effect” value was 28.21%. For `Cc1nnc(N2CC[C@H](OCC3CC3)[C@@H](Cc3ccccc3)C2)s1.O=C(O)C(F)(F)F`, the “Percent Effect” value was 73.55%. For `CN1C(=O)C2(CC(=O)Nc3[nH]ncc32)c2cc(F)ccc21` (centres undefined), the “Percent Effect” value was 1.042%. `CC(=O)N[C@@H]1CN(c2nc(CO)cs2)C[C@H]1c1ccc(C)o1` was tested, and the “Percent Effect” value was 3.039%. `O[C@@H]1CN(c2cnc3ccccc3n2)CC[C@H]1c1ccc2c(c1)OCO2` was tested, and the “Percent Effect” value was 102.9%. With `Cc1cccc(CN2CC[C@@H]3[C@@H]2CCN3C(=O)Cc2cccs2)n1.O=C(O)C(F)(F)F.O=C(O)C(F)(F)F` the “Percent Effect” value was 14.31%. In the case of `O=S(=O)(Nc1cnc(N2CCCC2)nc1)c1ccc(F)cc1F`, the “Percent Effect” value was -10.3%. For `O=C(NC[C@]12COC[C@H]1CN(CC1CCOCC1)C2)c1ccccc1.O=C(O)C(F)(F)F`, the “Percent Effect” value was 14.72%. In the case of `CCc1nnc(CN(C)c2cc(C)nc3c(C)c(C)nn23)o1`, the “Percent Effect” value was -22.97%. With `COCC(=O)N1CCCC(C(=O)N(C)CCn2ccnc2C)C1` (centres undefined) the “Percent Effect” value was -64.71%. `Cc1noc(C(C)N2CCN(CC(=O)N3CCOCC3)CC2)n1` (centres undefined) was tested, and the “Percent Effect” value was -22.01%. In the case of `Cc1ccc(CN(CCCn2ccnc2)Cc2cccs2)s1.O=C(O)CC(O)(CC(=O)O)C(=O)O`, the “Percent Effect” value was 40.45%. `O=C(O)CC(CC(=O)NCCc1cccs1)c1cccs1` (centres undefined) was tested, and the “Percent Effect” value was 23.94%. With `COc1cccc(C(=O)NS(=O)(=O)c2cc(Cl)sc2Cl)c1OC(F)F` the “Percent Effect” value was 16.97%. With `N#CCSCCCN1CCN(C(=O)c2cccc(Cl)c2)CC1` the “Percent Effect” value was 18.37%. `Cc1nc(CNC(=O)c2cc(Cn3ccnc3C(C)C)[nH]n2)sc1C` was tested, and the “Percent Effect” value was -7.755%. In the case of `Cc1csc(CNc2cnn(C(C)C)c2)n1`, the “Percent Effect” value was -3.592%. `Cc1cccc2c1CCN(c1cc(N3CCCC3CO)ncn1)C2` (centres undefined) was tested, and the “Percent Effect” value was 67.12%. `CC(C)Cn1ccc2c(NC(=O)c3n[nH]c4c3CCC4)cccc21` was tested, and the “Percent Effect” value was 50.74%. With `Cn1nc(Br)c2c(NCCCS(N)(=O)=O)ncnc21` the “Percent Effect” value was 24.15%. In the case of `COc1ccc(CC(=O)Nc2c(C)nc(N3CCOCC3)nc2C)cc1`, the “Percent Effect” value was 3.579%. In the case of `OC(COCc1ccco1)CN1CCC(Cn2cccn2)CC1` (centres undefined), the “Percent Effect” value was -18.82%. For `CCOc1cccc2c1OCC(C(=O)NS(=O)(=O)c1ccc(C)s1)=C2`, the “Percent Effect” value was 107.6%. In the case of `CO[C@@H]1CCN(Cc2ccccn2)[C@@H]2CN(Cc3ccco3)C[C@@H]21.O=C(O)C(F)(F)F.O=C(O)C(F)(F)F.O=C(O)C(F)(F)F`, the “Percent Effect” value was -14.11%. For `O=C(NCCNc1ncccn1)C1CCN(C(=O)NC2CC2)CC1`, the “Percent Effect” value was -5.946%. For `Cc1noc(C2(C)CCN(C(=O)C(C)C)CC2)n1`, the “Percent Effect” value was -18.49%. `Cc1cccnc1CN(C)C(C(=O)O)c1ccc(-n2cccn2)cc1` (centres undefined) was tested, and the “Percent Effect” value was 103.2%. In the case of `COc1ccc(-c2cc(C3CCCCCN3S(=O)(=O)N(C)C)on2)cc1` (centres undefined), the “Percent Effect” value was 15.93%. `COc1ccc(CC(=O)Nc2c(C)nc(N3CCCC3)nc2C)cc1` was tested, and the “Percent Effect” value was 59.35%. `Cc1ccc(-c2noc(CN3CC(n4cc(C)cn4)C3)n2)cc1` was tested, and the “Percent Effect” value was 41.03%. For `O=C(CCc1ccsc1)Nc1cccnc1N1CCCC1`, the “Percent Effect” value was 8.029%. For `O=C(C1CCCO1)N1C[C@@H]2CCN(c3cnccn3)C[C@@H]2C1.O=C(O)C(F)(F)F` (some centres undefined), the “Percent Effect” value was 30.53%. `CNc1nc2c(s1)C(c1cccc(F)c1F)CC(=O)N2` (centres undefined) was tested, and the “Percent Effect” value was -9.045%. In the case of `NCCc1cccc(CN2CCN(c3ccccc3)C(=O)C2)c1`, the “Percent Effect” value was -23.11%. For `CCc1sc(-c2nnc(CNC(C)Cn3cc(C)cn3)o2)cc1C` (centres undefined), the “Percent Effect” value was 15.55%. `Cc1nc2c(c(NCc3ccc(-c4ccccn4)s3)n1)CCNCC2` was tested, and the “Percent Effect” value was 10.6%. With `Cc1nc(-c2ccncc2)ncc1C(C)NC(=O)CN1CCOC1=O` (centres undefined) the “Percent Effect” value was -51.46%. With `CC(NC(=O)N1CCN(c2cccs2)CC1)c1ccncc1` (centres undefined) the “Percent Effect” value was 62.51%.
